Data reported in paper PMC5540273 (PLoS ONE, 2017).

Tests used:
Details in all cases: concentration: 1 μM,replicates: in singlicate; n = 1
[1] = tested on: RPS6KA4(Kin.Dom.1-N-terminal)
[2] = tested on: RPS6KA4(Kin.Dom.2-C-terminal)
[3] = tested on: RPS6KA5(Kin.Dom.1-N-terminal)
[4] = tested on: RPS6KA5(Kin.Dom.2-C-terminal)
[5] = tested on: T1, RSK1(Kin.Dom.1-N-terminal)
T1 construct: gene RPS6KA1

[6] = tested on: T2, RSK1(Kin.Dom.2-C-terminal)
T2 construct: gene RPS6KA1

[7] = tested on: T3, RSK2(Kin.Dom.1-N-terminal)
T3 construct: gene RPS6KA3

[8] = tested on: T4, RSK2(Kin.Dom.2-C-terminal)
T4 construct: gene RPS6KA3

[9] = tested on: T5, RSK3(Kin.Dom.1-N-terminal)
T5 construct: gene RPS6KA2

[10] = tested on: T6, RSK3(Kin.Dom.2-C-terminal)
T6 construct: gene RPS6KA2

[11] = tested on: T7, RSK4(Kin.Dom.1-N-terminal)
T7 construct: gene RPS6KA6

[12] = tested on: T8, RSK4(Kin.Dom.2-C-terminal)
T8 construct: gene RPS6KA6

S6K1 = tested on: S6K1
SBK1 = tested on: SBK1
SGK2 = tested on: SGK2
SGK3 = tested on: SGK3
SGK = tested on: SGK
SIK2 = tested on: SIK2
SIK = tested on: SIK
SLK = tested on: SLK
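Also: KINOMEscan kinase panel screen.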

Compound | %Inh [1] [%] | %Inh [2] [%] | %Inh [3] [%] | %Inh [4] [%] | %Inh [5] [%] | %Inh [6] [%] | %Inh [7] [%] | %Inh [8] [%] | %Inh [9] [%] | %Inh [10] [%] | %Inh [11] [%] | %Inh [12] [%] | %Inh (S6K1) [%] | %Inh (SBK1) [%] | %Inh (SGK2) [%] | %Inh (SGK3) [%] | %Inh (SGK) [%] | %Inh (SIK2) [%] | %Inh (SIK) [%] | %Inh (SLK) [%]
C[C@H]1Oc2cc(cnc2N)-c2c(nn(C)c2C#N)CN(C)C(=O)c2ccc(F)cc21 | 3 | 0 | 16 | 1 | 0 | 0 | 0 | 0 | 5 | 14 | 0 | 14 | 0 | 69 | 0 | 0 | 0 | 0 | 12 | 98.3
C=CC(=O)Nc1cc2c(Nc3ccc(F)c(Cl)c3)ncnc2cc1OCCCN1CCOCC1 [GW781483] | 7 | 3 | 0 | 0 | 0 | 0 | 33 | 24 | 17 | 11 | 0 | 35 | 27 | 0 | 10 | 8 | 15 | 0 | 0 | 39
CCN(CC)CCOc1ccc(Nc2ncc3cc(-c4c(Cl)cccc4Cl)c(=O)n(C)c3n2)cc1 [SB-601273] | 0 | 0 | 0 | 36 | 19 | 51 | 45 | 47 | 29 | 0 | 0 | 86 | 21 | 66 | 2 | 3 | 19 | 100 | 99.8 | 99.3
Cl.Cl.NC[C@H](CC1CCCCC1)NC(=O)c1cc(Br)c(-c2ccnc3[nH]ccc23)s1 [GSK1581427] | 56 | 5 | 50 | 13 | 26 | 64 | 49 | 5 | 38 | 0 | 38 | 5 | 78 | 69 | 23 | 72 | 39 | 0 | 0 | 2
Cc1cc(C(=O)Nc2ccc(Oc3ccc4nc(NC(=O)C5CC5)cn4n3)cc2)nn1-c1ccccc1 | 20 | 0 | 0 | 6 | 0 | 0 | 0 | 49 | 0 | 6 | 0 | 0 | 0 | 0 | 0 | 0 | 0 | 0 | 27 | 0
O=C(NCCNc1ccnc(NCc2ccc(F)cc2)n1)c1cc2ccccc2s1 [GSK1379944] | 28 | 0 | 24 | 0 | 11 | 0 | 0 | 18 | 20 | 0 | 0 | 8 | 9 | 7 | 4 | 34 | 0 | 0 | 0 | 12
Cc1cc2cn[nH]c2cc1-c1cccc2c(N)c(C(N)=O)nnc12 | 92.6 | 12 | 51 | 2 | 48 | 15 | 58 | 0 | 26 | 2 | 40 | 0 | 23 | 42 | 26 | 45 | 41 | 1 | 100 | 16
NC(=O)c1cc(-c2ccccc2)cc2c(C3CCNCC3)c[nH]c12 [GSK301362] | 16 | 0 | 12 | 4 | 8 | 0 | 0 | 54 | 27 | 0 | 0 | 0 | 0 | 31 | 5 | 0 | 0 | 59 | 10 | 10
C[C@@H]1CCN(C(=O)CC#N)C[C@@H]1N(C)c1ncnc2[nH]ccc12 | – | 0 | 0 | 0 | 20 | 0 | 0 | 0 | 0 | 100 | 0 | 100 | 0 | 0 | 0 | 5 | 0 | 0 | 0 | 0
